LDHA inh: qHTS assay for inhibitors of human lactate dehydrogenase. L-lactate dehydrogenase A chain (Homo sapiens), P00338. AID 1347041, 2019. purified LDHA, NADH/diaphorase-resazurin fluorescence; hits give low values. 0.15% of 480,000 active. activity change, % (values are at about 110 or 230 µM); in the data active = activity change below about -30%; inconclusive = mostly about -25% to -30%;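 also: plate controls were DMSO wells for no effect and wells without enzyme for full effect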
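Resorufin fluorescence (ex540/em590), read at 0 and 20 min after diaphorase/resazurin addition, reports the NADH left after a 5 min room-temperature reaction of 2 nM human LDH5 with 0.06 mM NADH and 0.2 mM pyruvate.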
HepG2 tox-1: qHTS for Inhibitors of TGF-b: Cytotox Counterscreen; 0.76% of 410,000 active; Potency, µM (series often up to 46.1 µM), for inactives: at the top dose activity change, negative = cytotoxicity, most hits filed as cytotoxic; HepG2 CAGA-GFP viability, ATP luminescence, 18 h; also: potency is read from the fitted curve at half-maximal effect
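HepG2 CAGA-GFP cells (1000/well, DMEM with 1% FBS) received compound, then TGF-beta at 500 pg/mL final, and were incubated 18 hours at 37 degrees C. Viability was read by CellTiter-Glo luminescence. Media-only wells were set as complete cell-killing and DMSO as no toxicity.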
TGFb inhibitor: qHTS for Inhibitors of TGF-b; HepG2 CAGA-GFP TGF-b/SMAD3 reporter, GFP fluorescence, 18 h; TGF-beta stimulated, 500 pg/mL final; Potency, µM (doses to about 46.1 µM), inactives show top-dose activity, negative = inhibition, usual class: inhibitors; 1.2% of 410,000 active; AID 588855, 2011; also: potency is read from the fitted curve at half-maximal effect; % is scaled to controls: 0 for no effect and ±100 for the full control effect; nearly all actives have a fitted effect of over 65% in size
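HEPG2 CAGA-GFP reporter cells (1000/well, DMEM with 1% FBS) received compounds, then recombinant TGF-beta at 500 pg/mL final for 18 hours at 37 degrees C. Per-cell GFP summed per well was normalised to unstimulated and stimulated DMSO controls before curve fitting.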
IDH1 R132H inh: qHTS for Inhibitors of mutant isocitrate dehydrogenase 1 (IDH1): qHTS | Isocitrate dehydrogenase [NADP] cytoplasmic (Homo sapiens), O75874 | IDH1-R132H enzyme, NADPH consumption, diaphorase/resazurin fluorescence | Potency, µM (top dose mostly 76.6 µM), inactives show at the highest dose activity change, negative = inhibition, hits mostly inhibitors | 0.093% of 390,000 active; also: potency is read from the fitted curve at half-maximal effect; % is scaled to controls: 0 for no effect and ±100 for the full control effect; nearly all actives have a fitted effect of over 65% in size
Target sequence (O75874 whole entry R132H, stated change not applied): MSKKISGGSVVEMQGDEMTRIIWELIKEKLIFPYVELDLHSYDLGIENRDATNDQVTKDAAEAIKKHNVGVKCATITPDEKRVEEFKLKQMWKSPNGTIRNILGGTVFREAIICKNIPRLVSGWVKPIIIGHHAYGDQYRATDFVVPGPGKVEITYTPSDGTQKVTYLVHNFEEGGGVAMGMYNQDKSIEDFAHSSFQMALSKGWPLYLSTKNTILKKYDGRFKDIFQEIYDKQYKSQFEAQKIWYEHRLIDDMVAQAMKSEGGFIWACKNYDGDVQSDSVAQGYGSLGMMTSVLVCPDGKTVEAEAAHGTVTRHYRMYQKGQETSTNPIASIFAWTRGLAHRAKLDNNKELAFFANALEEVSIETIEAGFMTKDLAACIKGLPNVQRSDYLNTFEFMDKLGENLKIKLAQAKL
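IDH1-R132H (0.5 ug/mL dispensed) in pH 7.5 Tris buffer was preincubated 30 min with compound, then given a substrate mix of 0.016 mM NADPH and 2 mM alpha-KG for 80 min at room temperature; remaining NADPH was read by diaphorase/resazurin fluorescence.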
ATXN2 expr inh: Primary qHTS for Inhibitors of ATXN expression. HEK-293 ATXN2-luciferase reporter, luminescence, 24 h. Potency, µM (doses to about 57 µM), for the others: at the top dose activity change, negative = inhibition, actives largely listed as inhibitors. 0.72% of 360,000 active. AID 1745845, 2022; also: potency is read from the fitted curve at half-maximal effect; % is scaled to controls: 0 for no effect and ±100 for the full control effect; nearly all actives have a fitted effect of over 55% in size
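ATXN2-luciferase reporter cells (luciferase flanked by upstream and downstream ATXN2 gene portions) were treated 24 h at 37 °C with compounds at up to 57 uM. SteadyGlo luminescence gave expression; GF-AFC fluorescence gave viability.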
ATXN viability: Viability Counterscreen for Primary qHTS for Inhibitors of ATXN expression. S2 cells (HEK-293 line with an ATXN2-luciferase reporter) viability, CellTiter-Fluor protease fluorescence, 24 h. Potency, µM (top dose mostly 56.7 µM), actives largely listed as cytotoxic. 0.49% of 400,000 active. AID 651635, 2014; also: potency is read from the fitted curve at half-maximal effect; nearly all actives have a fitted effect of over 40% in size
TGFb confirm: qHTS for Inhibitors of TGF-b: Confirmation of Cherry Picks; shares compounds with TGFb inhibitor; HepG2 CAGA-GFP TGF-b reporter, GFP fluorescence, 18 h; cells stimulated with TGF-beta, 500 pg/mL; Potency, µM (titrated, usually from 46.1 µM), without a hit: at the top dose activity, negative = inhibition, usual class: inhibitors; 63% of 1,600 active; AID 720534, 2013; also: potency is read from the fitted curve at half-maximal effect; % is scaled to controls: 0 for no effect and ±100 for the full control effect; nearly all actives have a fitted effect of over 65% in size
HepG2 tox-2: qHTS for Inhibitors of TGF-b: Cytotox Counterscreen for Cherry Picks; shares compounds with TGFb inhibitor; HepG2 CAGA-GFP viability, ATP luminescence, 18 h; cells stimulated with TGF-beta, 500 pg/mL; Potency, µM (highest dose often 46.1 µM), for the others: top-dose activity, negative = cytotoxicity, actives largely listed as inhibitors; 27% of 1,600 active; also: potency is read from the fitted curve at half-maximal effect; % is scaled to controls: 0 for no effect and ±100 for the full control effect; nearly all actives have a fitted effect of over 70% in size
TGFb CCL64 inh: qHTS for Inhibitors of TGF-b: CCL64 Cells Orthogonal Assay for Cherry Picks | CCL64 CAGA-GFP reporter, TGF-b stimulated, GFP fluorescence, 18 h | shares compounds with TGFb inhibitor | AID 720536, 2013 | 41% of 1,600 active | Potency, µM (titrated, usually from 46.1 µM), inactives show at the top dose activity, negative = inhibition, usual class: inhibitors; also: potency is read from the fitted curve at half-maximal effect; nearly all actives have a fitted effect of over 65% in size
COP TGFb inh: qHTS for Inhibitors of TGF-b: Hit Validation in HepG2 Cells using COP promoter | shares compounds with TGFb inhibitor | HepG2 COP-GFP TGF-b reporter, GFP fluorescence, 18 h; cells stimulated by added recombinant TGF-beta | Potency, µM (top dose mostly 46.1 µM), inactives show at the highest dose activity, negative = inhibition, usual class: inhibitors | 3% of 1,600 active; also: potency is read from the fitted curve at half-maximal effect; nearly all actives have a fitted effect of over 70% in size
An asterisk follows results filed as active. Only some compounds are listed: those with a hit (about 2.2% of all), similar ones and a draw of the others. Unless noted, calls follow the shape of the dose curve; as a rule, active = well fitted curve in the direction sought with a large enough effect; inconclusive = small, poorly fitted or top-dose-only effect, or another doubt; inactive = no such curve, though single readings can be large; an effect the other way counts as inactive or inconclusive.

What do the screens show for `CC(C)c1ccc(S(=O)(=O)Nc2ccc(SC(F)F)cc2)cc1`?
LDHA inh: 5; HepG2 tox-1: -53%; TGFb inhibitor: inconclusive; IDH1 R132H inh: -13%; ATXN2 expr inh: -26%; ATXN viability: inconclusive

What do the screens show for `CC(=O)N(C)c1ccc(N=Nc2ccc3ncccc3c2)cc1`?
LDHA inh: -2; HepG2 tox-1: -18%; TGFb inhibitor: -1%; IDH1 R132H inh: 9%; ATXN2 expr inh: inconclusive; ATXN viability: inconclusive

Results for COc1ccc(NC(=O)c2cc(=O)c3cc(Cl)ccc3o2)cc1Cl ?
LDHA inh: 8

Results for Cc1ccc(-c2ccc(CN3C(C(C)C)C(=O)N(Cc4cn(CCC5OCCO5)nn4)CCS3(=O)=O)cc2)c(C)c1 (configuration not stated) ?
LDHA inh: 3; HepG2 tox-1: -76%; TGFb inhibitor: 11µM*; ATXN2 expr inh: inconclusive; ATXN viability: inconclusive; TGFb confirm: 23µM*; HepG2 tox-2: inconclusive; TGFb CCL64 inh: 23µM*; COP TGFb inh: -21%

What do the screens show for `COc1ccc(S(=O)(=O)Nc2ccc(F)c(F)c2)cc1Cl`?
LDHA inh: -3; HepG2 tox-1: -39%; TGFb inhibitor: 10µM*; IDH1 R132H inh: 8%; ATXN2 expr inh: -8%; ATXN viability: inactive; TGFb confirm: -19%; HepG2 tox-2: -6%; TGFb CCL64 inh: -11%; COP TGFb inh: 7%

Results for CSc1nc2ccc(NC(=O)COc3ccccc3F)cc2s1 ?
LDHA inh: -2; HepG2 tox-1: -18%; TGFb inhibitor: 2%; IDH1 R132H inh: 2%; ATXN viability: inactive

How did CC1CCCCC12NC(=O)N(CC(=O)N1CCc3ccccc31)C2=O (configuration not stated) do in these assays?
LDHA inh: -2; HepG2 tox-1: 0%; TGFb inhibitor: -21%; IDH1 R132H inh: -1%; ATXN2 expr inh: 6%; ATXN viability: inactive

What do the screens show for `CC(=O)c1c(C)[nH]c(C(=O)OCC(=O)NCc2ccccc2)c1C`?
LDHA inh: -7; HepG2 tox-1: -11%; TGFb inhibitor: -19%; IDH1 R132H inh: 0%; ATXN viability: inactive

Results for Cc1cc(NS(=O)(=O)c2ccc(NC(=O)c3ccc([N+](=O)[O-])s3)cc2)nc(C)n1 ?
LDHA inh: -6; HepG2 tox-1: -26%; TGFb inhibitor: inconclusive; IDH1 R132H inh: 2%; ATXN2 expr inh: -14%; ATXN viability: inconclusive

What do the screens show for `NNC(=O)c1csc(CS(=O)(=O)c2ccc(Cl)cc2)n1`?
LDHA inh: -5; HepG2 tox-1: 1%; TGFb inhibitor: 4%; IDH1 R132H inh: 5%; ATXN2 expr inh: -2%; ATXN viability: inactive

Results for CN(C)CCNC(=O)c1cccc2[nH]c(-c3ccncc3)nc12 ?
LDHA inh: 5; HepG2 tox-1: -41%; TGFb inhibitor: 10µM*; IDH1 R132H inh: 5%; ATXN2 expr inh: inconclusive; ATXN viability: inconclusive; TGFb confirm: 16µM*; HepG2 tox-2: 21µM*; TGFb CCL64 inh: 13µM*; COP TGFb inh: 21%

How did CCN(CC)C(=O)CSc1nnc2nnc3cc(Cl)ccc3n12 do in these assays?
LDHA inh: 2; HepG2 tox-1: -86%; TGFb inhibitor: 4µM*; IDH1 R132H inh: 15%; ATXN2 expr inh: -21%; ATXN viability: inactive; TGFb confirm: 23µM*; HepG2 tox-2: 23µM*; TGFb CCL64 inh: inconclusive; COP TGFb inh: inconclusive

Results for Cc1cccc(CCN2CCN=C2N(C)C)c1 ?
LDHA inh: -17; HepG2 tox-1: 0%; TGFb inhibitor: -1%; IDH1 R132H inh: -2%; ATXN2 expr inh: 5%; ATXN viability: inactive

Results for Cc1[nH]c2c(C)cccc2c1CN1CCC(CO)(Cc2ccccc2)CC1 ?
LDHA inh: -4; HepG2 tox-1: -38%; TGFb inhibitor: -9%; IDH1 R132H inh: 0%; ATXN2 expr inh: -36%; ATXN viability: inactive

What do the screens show for `CCn1c(=O)c(C(=O)CN2CCN(S(=O)(=O)c3cc(C)ccc3C)CC2)c(N)n(Cc2ccccc2)c1=O`?
LDHA inh: 0; HepG2 tox-1: -14%; TGFb inhibitor: 11µM*; IDH1 R132H inh: 4%; ATXN2 expr inh: -23%; ATXN viability: inactive; TGFb confirm: 12µM*; HepG2 tox-2: inconclusive; TGFb CCL64 inh: 12µM*; COP TGFb inh: 66%

Source: PubChem
